Shiga toxin inh – inhibitors of Shiga toxin in Vero cells; Vero cells, Shiga toxin protein synthesis inhibition reporter; inhibition, % at 38.7 µM; 290,000 tested, 9.2% active; AID 2315; in the data active = inhibition mostly above about 28%, no sharp cut-off; inactive = mostly below about 43%
Giardia FBPA inh – inhibitors of Giardia lamblia fructose-1,6-bisphosphate aldolase; purified Giardia FBPA; Potency, µM (top dose mostly 59.6 µM), most hits filed as inhibitors; 290,000 tested, 0.71% active; AID 2451; also: nearly all actives have a fitted effect of over 55% in size
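40 nM FBPA preincubated 10 min at RT with compound (up to 57.5 uM final), then substrate plus GAPDH/TPI/NAD/arsenate coupling and diaphorase/resazurin added. Fluorescence read after 20 min at RT, 525/598 nm.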
LmPK inhibitor – LmPK (Leishmania mexicana) enzyme inhibition; Q27686; purified LmPK, Kinase-Glo ATP luminescence, 1 h; Potency, µM (highest dose often 57.5 µM), hits mostly inhibitors; 290,000 tested, 0.37% active
Target sequence (Q27686 whole entry, looked up): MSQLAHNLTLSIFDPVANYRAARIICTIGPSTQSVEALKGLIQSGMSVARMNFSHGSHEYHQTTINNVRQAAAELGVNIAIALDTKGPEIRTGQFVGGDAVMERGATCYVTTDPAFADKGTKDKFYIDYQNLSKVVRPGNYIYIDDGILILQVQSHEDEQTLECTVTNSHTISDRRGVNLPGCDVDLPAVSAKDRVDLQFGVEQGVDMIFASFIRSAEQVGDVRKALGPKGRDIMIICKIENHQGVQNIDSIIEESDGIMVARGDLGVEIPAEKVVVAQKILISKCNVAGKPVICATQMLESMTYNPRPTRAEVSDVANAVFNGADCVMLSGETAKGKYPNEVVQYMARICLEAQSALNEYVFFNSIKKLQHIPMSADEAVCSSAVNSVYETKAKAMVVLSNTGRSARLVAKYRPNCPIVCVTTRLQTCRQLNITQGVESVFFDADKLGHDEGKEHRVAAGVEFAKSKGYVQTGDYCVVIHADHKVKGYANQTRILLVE
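Purified LmPK (0.1 nM) with 0.5 mM PEP and 0.1 mM ADP in imidazole buffer pH 7.2 with MgCl2/KCl, 1 h at room temperature. ATP formed was read by luciferase luminescence and normalized to no-enzyme and uninhibited controls.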
NS1 inh – inhibitors of influenza NS1 protein function; AID 2326; Potency, µM (top dose mostly 46.1 µM); 270,000 tested, 0.4% active; calls by dose curve; also: actives are rising curves; nearly all actives have a fitted effect of over 50% in size
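In this qHTS, NS1 from influenza A is expressed in budding yeast, where it slows growth. Cells are switched from glucose to 2% galactose medium (pH 6.0, -URA), treated with compound, and growth recovery is read at OD600.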
Cycloheximide cs – affects cycloheximide protein synthesis inhibition readout, counter-screen | cell reporter, cycloheximide protein synthesis inhibition counterscreen | AID 2314 | 300,000 tested, 12% active | max response, %; in the data active = max response mostly above about 13%, no sharp cut-off; inactive = mostly below about 14%; also: read at 38.3 µM for the half of the compounds with a filed dose
Of the large screens only hits and unclear results are named; the others gave an inactive call. Only some compounds are listed: those with a hit (about 14% of all), similar ones and a draw of the others. Unless noted, calls follow the shape of the dose curve; as a rule, active = well fitted curve in the direction sought with a large enough effect; inconclusive = small, poorly fitted or top-dose-only effect, or another doubt; inactive = no such curve, though single readings can be large; an effect the other way counts as inactive or inconclusive.

O=C(Nc1ccc2c(c1)OCCO2)N1CCOCC1	none (no result: NS1 inh)
COc1cc(C2NC(C(=O)O)Cc3c2[nH]c2ccccc32)cc(OC)c1OC (stereo not drawn)	Giardia FBPA inh inconclusive
O=C(NC(=S)Nc1ccccn1)c1ccc([N+](=O)[O-])cc1	Shiga toxin inh 199, Giardia FBPA inh inconclusive, Cycloheximide cs 51
COC(=O)c1ccc(C(NC(=O)OCc2ccccc2)/C(I)=C/[C@@H](C)C(=O)NCc2ccc(C)o2)cc1 (stereo partly drawn)	none (no result: Shiga toxin inh, LmPK inhibitor, NS1 inh, Cycloheximide cs)
COc1ccc(OC)c(NC(=O)NNC(=O)CCCOc2ccc(Cl)cc2C)c1	none
FC(F)(F)c1ccc(-n2cnc3ccccc32)nc1	Shiga toxin inh 46, Cycloheximide cs 33
Cc1ccc(NC(=O)C(=O)NN=C2CCCC2)cc1C	Cycloheximide cs 10
O=C(N/N=C/c1c(Cl)cccc1Cl)c1n[nH]c2c1CCCC2	Shiga toxin inh 132, NS1 inh inconclusive, Cycloheximide cs 94
CC1(C)CCC(C)(C)c2c1ccc(O)c2Cc1c(O)ccc2c1C(C)(C)CCC2(C)C	none (no result: Shiga toxin inh, Giardia FBPA inh, LmPK inhibitor, Cycloheximide cs)
COc1ccc(CCNC(=O)CN2C(=O)NC(Cc3c[nH]c4ccccc34)C2=O)cc1 (stereo not drawn)	none
Cc1nnc(SCC(=O)N(C)C2CCCCC2)s1	Cycloheximide cs 11
Cc1cc(C)nc(SCc2nnc(SCC(=O)Nc3nc(-c4ccccc4)cs3)n2C)n1	none
CCOc1ccc(NC(=O)c2cnccn2)cc1	Shiga toxin inh 18, Cycloheximide cs 18
CC(C)CC(=O)Nc1ccnn1C1CCN(C(=O)c2ccc(F)cc2Cl)CC1	none (no result: Giardia FBPA inh)
O=C(CSc1ccc(-c2cccnc2)nn1)Nc1ccc(F)c(F)c1	none
Cc1ccc(-c2nc(NCC3CCCO3)sc2C)cc1 (stereo not drawn)	Shiga toxin inh 69, Cycloheximide cs 32 (no result: NS1 inh)
Cc1cccc(OC(C)C(=O)Nc2ccccc2C(=O)N2CCCCC2)c1 (stereo not drawn)	none (no result: Giardia FBPA inh)
Cc1c(C(=O)Nc2ccc(F)cc2)nnn1-c1cccc(C(F)(F)F)c1	Shiga toxin inh 49, Cycloheximide cs 47 (no result: NS1 inh)
CC1CCN(c2oc(-c3cccc4ccccc34)nc2C#N)CC1	none
O=C(NCCNC(=O)c1cnccn1)c1ccc(Cl)cc1	none
COc1ccc(NC(=O)N2CC(C)OC(C)C2)cc1OC (stereo not drawn)	none
COc1ccc(-c2csc(NC3=NCCCCC3)n2)cc1	Shiga toxin inh 108, Cycloheximide cs 33
Fc1ccc([C@H]2CCNC[C@H]2COc2ccc3c(c2)OCO3)cc1	none (no result: Shiga toxin inh, LmPK inhibitor, NS1 inh, Cycloheximide cs)
N/C(=N\OC(=O)c1cccs1)c1ccc(Cl)cc1	Shiga toxin inh 134.7, Cycloheximide cs 55.0
CC(=O)N1CCC(=NNC(=O)c2cc3ccccc3cc2O)CC1	none (no result: Giardia FBPA inh)
O=C(Cc1cccs1)NCc1ccc(Cl)cc1Cl	Shiga toxin inh 104, Cycloheximide cs 42
CC(C)c1ccc(/C=C2\SC(=S)N(CCC(=O)NCCCn3ccnc3)C2=O)cc1	Shiga toxin inh 104, Cycloheximide cs 61 (no result: Giardia FBPA inh)
CC1Cc2ccccc2N1C(=O)CSc1nc2ccccc2s1 (stereo not drawn)	Shiga toxin inh 41, Cycloheximide cs 24
Cc1csc(NC(=O)CSc2nnc(-c3ccoc3C)o2)n1	Shiga toxin inh 70, Cycloheximide cs 41
Cc1cc(Cl)n2ncc(-c3ccccc3)c2n1	Shiga toxin inh 62.5, Cycloheximide cs 57.4
COc1cccc(CCNC(=O)CCc2nnc(Cc3cc(OC)ccc3OC)o2)c1	Shiga toxin inh 23, Cycloheximide cs 28
O=S(=O)(Nc1ccccn1)c1cccs1	none
Cn1c2cc(C(=O)O)sc2c2cnn(Cc3ccccc3F)c(=O)c21	none (no result: Giardia FBPA inh, LmPK inhibitor, NS1 inh)
O=C(Nc1ccc(N2CCOCC2)c(Cl)c1)c1cc(F)c(F)cc1Cl	Cycloheximide cs 19
CSc1nsc(N/N=C/c2ccc3c(c2)OCO3)c1C#N	Shiga toxin inh 84, Cycloheximide cs 41 (no result: NS1 inh)
CN(C)c1ccc(C(=O)c2ccccc2C(=O)O)cc1[N+](=O)[O-]	none (no result: NS1 inh)
O=C(Cn1nc(-c2ccccc2)c2ccccc2c1=O)Nc1ccccn1	Cycloheximide cs 46
CN(C)c1ccncc1C(=O)Nc1ccc(F)cc1F	none
Cc1ccc(C2=NNC(C(O)C(O)C(O)C(C)O)S2)cc1 (stereo not drawn)	Shiga toxin inh 106.9, Cycloheximide cs 32.0
CCCCCCCC#Cc1ccccc1C(NC(=O)OC)C(C(=O)OC)C(=O)OC (stereo not drawn)	none (no result: Shiga toxin inh, LmPK inhibitor, NS1 inh, Cycloheximide cs)
O=C(Nc1ccc(F)cc1)c1sc(Cl)nc1-c1ccccc1	none
O=C(Nc1ccc(N2CCCCC2)cc1)c1ccc(F)cc1F	Shiga toxin inh 45, Cycloheximide cs 42
Cn1ccs/c1=N\C(=O)Nc1ccccc1	Shiga toxin inh 75, LmPK inhibitor inconclusive, Cycloheximide cs 66
Nc1cc(-c2ccc(Br)cc2)nn1Cc1ccccc1	Shiga toxin inh 91.0, NS1 inh inconclusive, Cycloheximide cs 53.6
CCc1ccc(C(=O)CCC2CCCCC2=O)cc1 (stereo not drawn)	Shiga toxin inh 96, Cycloheximide cs 36
O=C(COc1ccc2cc(Br)ccc2c1Br)N1CCOCC1	Shiga toxin inh 30, Cycloheximide cs 29 (no result: Giardia FBPA inh)
CN(C)S(=O)(=O)Oc1cccc(C(=O)Nc2cccc(Cl)c2)c1	Shiga toxin inh 67, Cycloheximide cs 38
O=C(c1ccncc1)N1CCC2(CC1)CN(c1ncccn1)C2	none (no result: Shiga toxin inh, LmPK inhibitor, NS1 inh, Cycloheximide cs)
Cc1ccc(-n2ncc(N(C)C)c(Cl)c2=O)cc1	Shiga toxin inh 55, Cycloheximide cs 29
Cc1nc(Cl)sc1C(=O)Nc1cccc(Cl)c1	Cycloheximide cs 31 (no result: Shiga toxin inh)
O=C(CNCCc1ccccc1)Nc1ccc(C(=O)N2CCCCC2)cc1	Giardia FBPA inh inconclusive, Cycloheximide cs 27.9
O=C(CN1CCOCC1)N/N=C/C=C/c1ccccc1	Cycloheximide cs 25 (no result: NS1 inh)
CC(=O)Nc1cccc(NC(=O)C2CC(=O)N(CCc3ccc(F)cc3)C2)c1 (stereo not drawn)	none
CCC(C)(C)NC(=O)CCCSc1nc2ccccc2s1	Shiga toxin inh 118, Cycloheximide cs 61 (no result: NS1 inh)
O=S(=O)(NCC(O)c1ccccc1)c1cc(Cl)sc1Cl (stereo not drawn)	Shiga toxin inh 25 (no result: Giardia FBPA inh)
Cc1ccc(C2=CC(C)(c3ccc(C)cc3)Nc3nc(C(F)(F)F)nn32)cc1 (stereo not drawn)	none
COc1ccc(NC(=S)NC(=O)Cc2ccccc2)cc1	Cycloheximide cs 25 (no result: Shiga toxin inh)
CCC/C(=N/NC(=O)c1csc(C)c1C)c1ccc(Cl)s1	Shiga toxin inh 92
CN(C(=O)Nc1ccc(Cl)cc1Cl)C1CCCC1	Shiga toxin inh 44, Cycloheximide cs 18
Cc1ccc(OCCNC(=O)/C=C/c2ccco2)cc1C	Shiga toxin inh 78.2
CCOc1ccc(-c2csc(NC(=O)C3CCCO3)n2)cc1 (stereo not drawn)	Shiga toxin inh 11.0, Cycloheximide cs 41.7
CCOc1ccc(NC(=O)c2ccccc2O)cc1	Cycloheximide cs 12
COCCC(=O)Nc1ccc2c(c1)CN(C(=O)CSC)CC2	none
CCn1c(CNC(=O)C2CCCCC2)cc2cc(C)ccc21	none
C=C(C)CSc1nncn1/N=C/c1ccc(OC)cc1	Shiga toxin inh 141, Cycloheximide cs 55
